This excerpt belongs to a sample that is enriched for hits.
Tb PFK block – inhibitors of T. brucei phosphofructokinase. O15648. T. brucei PFK, ADP-Glo luminescence. Potency, µM (doses to about 57.5 µM), for the others: top-dose activity, negative = inhibition, most hits filed as inhibitors. hit rate 0.17% among 330,000;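 further: 0% = uninhibited 1x PFK enzyme wells and -100% = no-enzyme wells; nearly all actives have a fitted effect of over 60% in size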
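Compounds were pin-transferred as a titration series up to 57 uM into substrate buffer (0.5 mM F6P, 0.1 mM ATP, pH 8.0), then 1.25 nM PFK was added and reactions ran 45 min before ADP-Glo detection.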
MBNL1-CUG inh – inhibitors of human MBNL1 binding to CUG repeat RNA. Q9NR56. TR-FRET MBNL1-His/biotin-(CUG)12 binding, 665/545 ratio. Potency, µM (titrated, usually from 57.5 µM), for the others: top-dose activity change, negative = inhibition, usual class: inhibitors. hit rate 0.036% among 280,000. AID 2675; active means well fitted inhibition curve with a large enough effect in the signal ratio, with a control signal flat, not every such curve was filed as active; inconclusive means small, poorly fitted or top-dose-only effect, or effect the other way, or a change in a side signal; inactive means no such curve, though single readings can be large or run the other way; the % refers to the signal ratio
Target sequence (Q9NR56 whole entry, looked up): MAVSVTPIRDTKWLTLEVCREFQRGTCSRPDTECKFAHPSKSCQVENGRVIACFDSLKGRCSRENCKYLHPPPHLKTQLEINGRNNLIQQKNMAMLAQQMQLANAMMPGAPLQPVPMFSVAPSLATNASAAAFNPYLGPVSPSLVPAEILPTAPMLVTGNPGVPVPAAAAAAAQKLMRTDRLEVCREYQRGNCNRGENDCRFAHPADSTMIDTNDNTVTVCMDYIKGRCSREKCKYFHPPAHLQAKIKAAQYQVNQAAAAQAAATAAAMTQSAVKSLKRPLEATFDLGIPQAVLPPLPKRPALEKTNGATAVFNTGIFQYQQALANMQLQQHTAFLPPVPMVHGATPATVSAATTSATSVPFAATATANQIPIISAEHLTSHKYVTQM
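Ratiometric TR-FRET (665 over 545 nm, excitation 340 nm) tracks disruption of MBNL1-His/biotin-(CUG)12 complex after 60 min at room temperature, with compounds at 92 nM to 58 uM final.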
IMPase Li cell – membrane-permeable IMPase blocker, potentiated with lithium | CHO-M1 cells, IP1 TR-FRET (IP-One), carbachol + lithium | hit rate 0.35% among 210,000 | Potency, µM (titrated, usually from 59.4 µM), for the others: at the top dose activity, negative = IMPase inhibition, hits mostly inhibitors;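 further: IP1 builds up when IMPase is blocked and the TR-FRET signal falls; plate controls were basal vehicle for no effect and high inhibitor control for full effect; nearly all actives have a fitted effect of over 50% in size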
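Concentration–response in CHO-M1 cells, lithium-potentiated; 30 min at 37C. IP1 detected by competitive TR-FRET after 10 min lysis at RT. Hill-fitted AC50.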
GoLoco inh red – RGS12 GoLoco-Gai1 interaction inhibition | P63096 | Gai1:RGS12 GoLoco peptide FP, rhodamine, 10 min | Potency, µM (titrated, usually from 61.6 µM), without a hit: at the highest dose activity, negative = inhibition, actives largely listed as inhibitors | hit rate 0.44% among 230,000 | AID 880; active means well fitted inhibition curve with a large enough effect, not every such curve was filed as active; inactive means no such curve, though single readings can be large or run the other way; further: nearly all actives have a fitted effect of over 30% in size
NPSR antagonist – blocks cAMP signaling of the human neuropeptide S receptor; CHO-NPSR cells, cAMP TR-FRET, antagonist mode; hit rate 1% among 220,000; Q6W5P4; Potency, µM (highest dose often 38.3 µM), for the others: top-dose activity change, negative = inhibition, hits mostly inhibitors; AID 1461; further: nearly all actives have a fitted effect of over 50% in size
Starred values were filed as active, the others as inactive; ! = not confirmed by another sample; [ ] = remark or other dose. Unless noted, the call rests on the fitted dose curve; in most records, active means well fitted curve in the direction sought with a large enough effect; inconclusive means small, poorly fitted or top-dose-only effect, or another doubt; inactive means no such curve, though single readings can be large; an effect the other way counts as inactive or inconclusive. Unless noted, on the % scale 0 is the no-effect control and ±100 the full control effect; potency means the concentration at half of the fitted maximal effect.

Screening COc1cnc(-c2cccc(C(F)(F)F)c2)[nH]c1=O returned Tb PFK block 0%, MBNL1-CUG inh -18%, IMPase Li cell -2%, GoLoco inh red 7% and NPSR antagonist -14%.
Cc1ccc(-c2nn(-c3ccccc3)cc2C=C2C(=O)CC(C)(C)CC2=O)cc1 was read as Tb PFK block -6%, MBNL1-CUG inh -3%, IMPase Li cell -6%[38.3 µM], GoLoco inh red 19% and NPSR antagonist -5%[46.1 µM].
CCOC(=O)c1sc2nc(NC(=O)COc3ccccc3)sc2c1C was read as Tb PFK block 3%, MBNL1-CUG inh 5%, IMPase Li cell 13µM*, GoLoco inh red 7% and NPSR antagonist -2%[46.1 µM].
`COc1ccccc1-c1cc(C(=O)Nc2ccc(F)cc2F)no1` gave Tb PFK block 0%, MBNL1-CUG inh 9%, IMPase Li cell 8.9µM*, GoLoco inh red -1% and NPSR antagonist inconclusive.
Cc1c2ccccc2nc2c(F)c(NCCO)c(F)c(F)c12 was read as Tb PFK block 0%, MBNL1-CUG inh 20%, IMPase Li cell -7%, GoLoco inh red 20µM* and NPSR antagonist 0%.
`C=CCNc1ccccc1S(=O)(=O)NCc1ccccc1` gave Tb PFK block 0%.
`O=C1C(Cl)=C(N2CCCCCC2)C(=O)N1c1ccc(Cl)cc1` gave Tb PFK block -3% and MBNL1-CUG inh 16%.
`O=C(NCc1ccco1)c1ccc2nc3sc4c(c3c(=O)n2c1)CCCC4` gave Tb PFK block -4%, MBNL1-CUG inh inconclusive, IMPase Li cell 11%, GoLoco inh red 13% and NPSR antagonist 10µM*.
Screening CCOC(=O)N1CCC(N2C(=O)c3ccccc3C2Nc2ccc(S(=O)(=O)N3CCCCC3)cc2)CC1 (stereo not drawn) returned Tb PFK block -2%, MBNL1-CUG inh 7%, IMPase Li cell 13%, GoLoco inh red 5% and NPSR antagonist 10µM*.
`COc1ccc(Nc2ccc3c(c2)=NC2(CCCCC2)[N+]=3[O-])cc1` gave Tb PFK block -16%, MBNL1-CUG inh inconclusive, IMPase Li cell 97%[38.3 µM], GoLoco inh red 0% and NPSR antagonist inconclusive.
C/C(=N\NC(=O)c1cccc(S(=O)(=O)N2CCCC2)c1)c1ccc(F)cc1 was read as Tb PFK block 1%.
For Cc1nc(SCCC(=O)O)c2ccccc2n1 the results were Tb PFK block -6%, MBNL1-CUG inh inconclusive, IMPase Li cell 13µM*, GoLoco inh red -4% and NPSR antagonist inconclusive.
`Clc1ccc(-n2ncc3c(N4CCCCCC4)ncnc32)cc1` gave Tb PFK block 0%, MBNL1-CUG inh inconclusive, IMPase Li cell 39%[38.3 µM], GoLoco inh red 1% and NPSR antagonist -22%[46.1 µM].
For CN(C)c1ccc(NC(=O)CSc2nnc(C3CCCCC3)n2N)cc1 the results were Tb PFK block 2% and MBNL1-CUG inh 1%.
For COc1ccccc1-c1n[nH]c(=S)n1N the results were Tb PFK block 1%, MBNL1-CUG inh -1%, IMPase Li cell -17%, GoLoco inh red -1% and NPSR antagonist 14%.
Screening COC(=O)c1ccccc1NS(=O)(=O)c1ccc(O)c(C(=O)O)c1 returned Tb PFK block 38µM*, MBNL1-CUG inh -1%, IMPase Li cell 17%[38.3 µM], GoLoco inh red 3% and NPSR antagonist -8%[46.1 µM].
Screening CCn1c2ccccc2c2nnc(SCC(=O)Nc3cc(C)on3)nc21 returned Tb PFK block -14%, MBNL1-CUG inh -4%, IMPase Li cell 11µM*, GoLoco inh red -11% and NPSR antagonist -22%[46.1 µM].
For O=C(Nc1nnc(C2CC2)s1)c1cccs1 the results were Tb PFK block 2% and MBNL1-CUG inh -7%.
`CC(C)[N+](C)(C)CC#CC(O)(c1ccccc1)c1ccccc1` gave Tb PFK block 0%, MBNL1-CUG inh 3%, GoLoco inh red 3.2µM* and NPSR antagonist 10%.
For COc1ccc(NC(=O)/C(Cl)=C(/Cl)S(=O)Cc2ccccc2)cn1 (stereo not drawn) the results were Tb PFK block -11%, MBNL1-CUG inh 4%, IMPase Li cell 73%[38.3 µM], GoLoco inh red -5% and NPSR antagonist 1.3µM*.
`N#Cc1c(-c2ccco2)nc(SCC(=O)Nc2cccc(Cl)c2)[nH]c1=O` gave Tb PFK block -4%, MBNL1-CUG inh 26%, IMPase Li cell 10µM*, GoLoco inh red 2% and NPSR antagonist inconclusive.
`CCn1c2ccccc2c2nnc(SCC(=O)Nc3c(C)n(C)n(-c4ccccc4)c3=O)nc21` gave Tb PFK block 1%, MBNL1-CUG inh inconclusive, IMPase Li cell -9%[38.3 µM], GoLoco inh red 16% and NPSR antagonist 9%[46.1 µM].
For Nc1c(C(=O)Nc2ccc(Br)cc2)sc2nc(-c3ccco3)ccc12 the results were Tb PFK block 6%, MBNL1-CUG inh 36%, IMPase Li cell 11µM*, GoLoco inh red 89% and NPSR antagonist inconclusive.
Screening COc1ccc(NC(=O)C(=O)NCCN2CCN(C(=O)c3cccc(Br)c3)CC2)cc1 returned Tb PFK block -1% and MBNL1-CUG inh 2%.
`CN(C)C(=S)NC(=O)C12CC3(C)CC(C)(CC(C)(C3)C1)C2` gave Tb PFK block 1%, MBNL1-CUG inh -4%, GoLoco inh red 7% and NPSR antagonist 20%.
For O=C(O)c1cccc(N2C(=O)c3cccc4cccc(c34)C2=O)c1 the results were Tb PFK block 6% and MBNL1-CUG inh inconclusive.
Screening Cc1c(C(=O)Nc2nc3ccccc3[nH]2)oc2ccccc12 returned Tb PFK block 0%, MBNL1-CUG inh 10%, IMPase Li cell 1%, GoLoco inh red 13µM* and NPSR antagonist -11%.
Screening Cc1cc(C)nc(SCC(=O)N/N=C/c2cccn2-c2ccc(O)cc2)n1 returned Tb PFK block 2%, MBNL1-CUG inh 6%, IMPase Li cell 3%[38.3 µM], GoLoco inh red 3.2µM* and NPSR antagonist -12%[46.1 µM].
For O=C(CSc1nc(C2CC2)nc2ccccc12)N1c2ccccc2Sc2ccc(C(F)(F)F)cc21 the results were Tb PFK block 10%, MBNL1-CUG inh 3%, IMPase Li cell 7%, GoLoco inh red 2% and NPSR antagonist 7.9µM*.
For CC(C)/C(=N/[N+](C)(C)C)c1ccccc1 the results were IMPase Li cell 8% and GoLoco inh red 2.8µM*.
`Cc1cc(NC(=O)c2cccs2)ncc1NC(=O)C(C)C` gave Tb PFK block -9% and MBNL1-CUG inh -9%.
For COC(CNC(=O)c1cccnc1)OC the results were Tb PFK block -7%, MBNL1-CUG inh -11%, IMPase Li cell 6%, GoLoco inh red 3% and NPSR antagonist -11%.

Compound activity: PubChem BioAssay, National Center for Advancing Translational Sciences (NCATS)
